According to PubChem BioAssay (NCI):
Compounds without any hit were thinned out: in the full panel of roughly 79,000, 15% have a hit. Activity calls are given as the source filed them. No stated cut-off is given here; in the data, active means growth inhibition above about 70%; inactive means the rest.

Experiments:
[1] = NCI Yeast Anticancer Drug Screen. Data for the rad52 strain (AID 147);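 further: 0% = growth of vehicle-treated control cultures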; settings: S. cerevisiae rad52 mutant growth inhibition, hits give high values
In short: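 Measured: yeast growth inhibition. System: strain with a defined DNA damage repair alteration. Reference: vehicle-treated control cultures.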

[2] = NCI Yeast Anticancer Drug Screen. Data for the wt1 strain (AID 149);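 further: 0% = growth of vehicle-treated wt1 cultures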; settings: S. cerevisiae wt1 strain (SPY 50644) growth inhibition, hits give high values
In short: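 Readout: yeast growth inhibition, normalised to vehicle controls, in the wt1 strain exposed to test compounds.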

[3] = NCI Yeast Anticancer Drug Screen. Data for the rad50EPP+ strain (AID 151);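 further: 0% = growth of vehicle-treated control cultures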; settings: S. cerevisiae rad50 mutant strain, hits give high values
In short: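 One strain with a rad50 alteration (rad50EPP+) was compound-treated, its growth then compared to that of vehicle controls.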

[4] = NCI Yeast Anticancer Drug Screen. Data for the rad50 strain (AID 155);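 further: 0% = growth of vehicle-only cultures of the same strain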; settings: S. cerevisiae rad50 strain growth inhibition, hits give high values
In short: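 Compounds were tested on a yeast strain with an engineered DNA damage repair alteration; the reported value is growth inhibition normalised to vehicle treatment.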

[5] = NCI Yeast Anticancer Drug Screen. Data for the mec2-1 strain (AID 157); settings: S. cerevisiae mec2-1 strain, hits give high values
In short: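 Test agents were screened against the mec2-1 yeast strain, with defined DNA repair or cell cycle alteration. Growth was scored as inhibition against vehicle-only controls.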

[6] = NCI Yeast Anticancer Drug Screen. Data for the rad14 strain (AID 159);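 further: 0% = growth of vehicle-treated control cultures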; settings: S. cerevisiae rad14 strain growth inhibition, hits give high values
In short: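 Compound-treated yeast with a defined DNA-repair lesion; growth inhibition normalised to vehicle-treated cultures.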

[7] = NCI Yeast Anticancer Drug Screen. Data for the sgs1 mgt1 strain (AID 161);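 further: 0% = growth of cultures given vehicle only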; settings: S. cerevisiae sgs1 mgt1 strain, hits give high values
In short: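 Genetically altered yeast, compound exposure, growth inhibition relative to vehicle.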

[8] = NCI Yeast Anticancer Drug Screen. Data for the CLN2oe strain (AID 163);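 further: 0% = growth of vehicle-only control cultures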; settings: S. cerevisiae CLN2oe strain, hits give high values
In short: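 Here, growth inhibition in a cell-cycle-altered yeast strain after compound exposure was quantified against vehicle control growth.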

[9] = NCI Yeast Anticancer Drug Screen. Data for the cln2 rad14 strain (AID 165);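 further: 0% = growth equal to vehicle treated cultures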; settings: S. cerevisiae cln2 rad14 strain, hits give high values
In short: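 Growth of compound-exposed yeast (cln2 rad14 genotype) measured and expressed as inhibition relative to vehicle.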

[10] = NCI Yeast Anticancer Drug Screen. Data for the bub3 strain (AID 167); settings: S. cerevisiae bub3 mutant strain, hits give high values
In short: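 Growth of a checkpoint-deficient yeast mutant is measured after compound exposure. Values represent inhibition relative to vehicle.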

[11] = NCI Yeast Anticancer Drug Screen. Data for the wt2 strain (AID 169);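 further: 0% = growth of vehicle-treated yeast cultures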; settings: S. cerevisiae wt2 strain growth inhibition, hits give high values
In short: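 Genetically defined yeast strains from a DNA-repair/cell-cycle panel were used. Compound-exposed yeast growth was measured, and the inhibition was calculated relative to vehicle treatment.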

[12] = NCI Yeast Anticancer Drug Screen. Data for the sgs1 strain (AID 173);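 further: 0% = growth of vehicle-only control cultures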; settings: S. cerevisiae sgs1 mutant, hits give high values
In short: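 Relative growth inhibition, referenced to vehicle, was determined in a yeast strain with a defined alteration affecting DNA damage repair or cell cycle control after compound exposure.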

[13] = NCI Yeast Anticancer Drug Screen. Data for the mlh1 rad18 strain (AID 175); settings: S. cerevisiae mlh1 rad18 strain growth inhibition, hits give high values
In short: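 In this whole-cell yeast screen, a strain with altered DNA damage repair is challenged with compound, and its growth is measured against matched vehicle-treated controls.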

[14] = NCI Yeast Anticancer Drug Screen. Data for the rad18 strain (AID 177); settings: S. cerevisiae rad18 mutant growth inhibition, hits give high values
In short: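 Screen uses a yeast strain with a defined lesion in DNA damage repair; compound effect is read as loss of growth compared to untreated vehicle cultures.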

[15] = NCI Yeast Anticancer Drug Screen. Data for the mgt1 strain (AID 153); settings: S. cerevisiae mgt1 mutant growth inhibition, hits give high values
In short: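 After exposure of the mgt1 yeast mutant to compound, growth was measured and reported as inhibition compared with vehicle controls.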

[16] = NCI Yeast Anticancer Drug Screen. Data for the mlh1 strain (AID 171);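 further: 0% = growth of vehicle-treated control cultures of the same strain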; settings: S. cerevisiae mlh1 strain growth inhibition, hits give high values
In short: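 Here the genetically defined yeast mutant is grown with each compound, and the extent to which its growth falls below that of vehicle-exposed cells is reported.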

[17] = at 5.0 µM (retest, dose inferred, filed as 0.5)
[18] = at 50.0 µM (retest, dose inferred, filed as 5.0)

Measured: growth inhibition

CC(C)(C)C1=CC(=CC=C2C=CN(CCCCCCCCCCCO)C=C2)C=C(C(C)(C)C)C1=O
inactive: [1]; at 1.2 µM -1% | [2]; at 1.2 µM -6% | [2]; at 3.7 µM 46% | [3]; at 1.2 µM -3% | [3]; at 3.7 µM -3% | [3]; at 11.0 µM -2% | [4]; at 1.2 µM -3% | [4]; at 3.7 µM 48% | [5]; at 1.2 µM -3% | [6]; at 1.2 µM -4% | [6]; at 3.7 µM 23% | [8]; at 1.2 µM -8% | [8]; at 3.7 µM 10% | [10]; at 1.2 µM -2% | [10]; at 3.7 µM 57% | [11]; at 1.2 µM -4% | [11]; at 3.7 µM 4% | [12]; at 1.2 µM -3% | [14]; at 1.2 µM -4% | [14]; at 3.7 µM 68%
active: [1]; at 3.7 µM 95% | [1]; at 11.0 µM 99% | [1]; at 33.0 µM 98% | [1]; at 100.0 µM 98% | [2]; at 11.0 µM 99% | [2]; at 33.0 µM 99% | [2]; at 100.0 µM 99% | [3]; at 33.0 µM 82% | [3]; at 100.0 µM 95% | [4]; [17] 86% | [4]; at 11.0 µM 99% | [4]; at 33.0 µM 98% | [4]; [18] 95% | [4]; at 50.0 µM 99.2% | [4]; at 100.0 µM 98% | [5]; at 3.7 µM 99% | [5]; [17] 99% | [5]; at 11.0 µM 99% | [5]; at 33.0 µM 99% | [5]; [18] 99% | [5]; at 50.0 µM 98.7% | [5]; at 100.0 µM 98% | [6]; at 11.0 µM 99% | [6]; at 33.0 µM 99% | [6]; at 100.0 µM 98% | [7]; [17] 99% | [7]; [18] 89% | [7]; at 50.0 µM 99.3% | [8]; at 11.0 µM 99% | [8]; at 33.0 µM 98% | [8]; at 100.0 µM 97% | [9]; [17] 99% | [9]; [18] 99% | [9]; at 50.0 µM 99.2% | [10]; [17] 94% | [10]; at 11.0 µM 98% | [10]; at 33.0 µM 98% | [10]; [18] 99% | [10]; at 50.0 µM 99% | [10]; at 100.0 µM 96% | [11]; at 11.0 µM 99% | [11]; at 33.0 µM 99% | [11]; at 100.0 µM 98% | [12]; at 3.7 µM 84% | [12]; at 11.0 µM 99% | [12]; at 33.0 µM 99% | [12]; at 100.0 µM 98% | [13]; [17] 98% | [13]; [18] 99% | [13]; at 50.0 µM 99.5% | [14]; at 11.0 µM 99% | [14]; at 33.0 µM 98% | [14]; at 100.0 µM 97%

O=C(COC(=O)c1ccccc1)c1ccc(Br)cc1
active: [1]; at 33.0 µM 99% | [1]; at 100.0 µM 98% | [3]; at 1.2 µM 75% | [3]; at 3.7 µM 93% | [3]; at 11.0 µM 99% | [3]; at 33.0 µM 99% | [3]; at 100.0 µM 97% | [15]; at 33.0 µM 99% | [15]; at 100.0 µM 98% | [4]; at 33.0 µM 98% | [4]; [18] 99% | [4]; at 50.0 µM 98.8% | [4]; at 100.0 µM 97% | [5]; at 33.0 µM 99% | [5]; [18] 99% | [5]; at 50.0 µM 99.3% | [5]; at 100.0 µM 99% | [6]; at 33.0 µM 99% | [6]; at 100.0 µM 98% | [7]; [18] 99% | [7]; at 50.0 µM 99.4% | [8]; at 33.0 µM 99% | [8]; at 100.0 µM 97% | [9]; [18] 99% | [9]; at 50.0 µM 98.8% | [10]; at 11.0 µM 100% | [10]; at 33.0 µM 99% | [10]; [18] 99% | [10]; at 50.0 µM 99.7% | [10]; at 100.0 µM 99% | [11]; at 11.0 µM 96% | [11]; at 33.0 µM 100% | [11]; at 100.0 µM 99% | [16]; at 33.0 µM 99% | [16]; at 100.0 µM 98% | [12]; at 11.0 µM 90% | [12]; at 33.0 µM 99% | [12]; at 100.0 µM 99% | [13]; [18] 99% | [13]; at 50.0 µM 99.2% | [14]; at 33.0 µM 99% | [14]; at 100.0 µM 98%
inactive: [1]; at 1.2 µM 14% | [1]; at 3.7 µM 20% | [1]; at 11.0 µM 45% | [15]; at 1.2 µM 5% | [15]; at 3.7 µM 13% | [15]; at 11.0 µM 22% | [4]; at 1.2 µM 17% | [4]; at 3.7 µM 23% | [4]; [17] 31% | [4]; at 11.0 µM 68% | [5]; at 1.2 µM 4% | [5]; at 3.7 µM 7% | [5]; [17] 67% | [5]; at 11.0 µM 17% | [6]; at 1.2 µM 16% | [6]; at 3.7 µM 18% | [6]; at 11.0 µM 30% | [7]; [17] 58% | [8]; at 1.2 µM 0% | [8]; at 3.7 µM 13% | [8]; at 11.0 µM 64% | [9]; [17] 12% | [10]; at 1.2 µM 49% | [10]; at 3.7 µM 65% | [10]; [17] 41% | [11]; at 1.2 µM 16% | [11]; at 3.7 µM 63% | [16]; at 1.2 µM 12% | [16]; at 3.7 µM 17% | [16]; at 11.0 µM 38% | [12]; at 1.2 µM -12% | [12]; at 3.7 µM 10% | [13]; [17] 34% | [14]; at 1.2 µM 15% | [14]; at 3.7 µM 17% | [14]; at 11.0 µM 37%

Cc1ccc(NC(c2ccccc2)c2ccc3cccnc3c2O)cc1 (stereo unspecified)
inactive: [1]; at 1.2 µM -1% | [1]; at 3.7 µM 0% | [1]; at 11.0 µM -1% | [1]; at 33.0 µM -1% | [1]; at 100.0 µM -2% | [2]; at 1.2 µM 1% | [2]; at 3.7 µM 4% | [2]; at 11.0 µM 4% | [2]; at 33.0 µM 1% | [2]; at 100.0 µM 1% | [15]; at 1.2 µM 0% | [15]; at 3.7 µM 2% | [15]; at 11.0 µM 1% | [15]; at 33.0 µM 2% | [15]; at 100.0 µM 0% | [4]; at 1.2 µM 1% | [4]; at 3.7 µM -2% | [4]; [17] 18% | [4]; at 11.0 µM 6% | [4]; at 33.0 µM -2% | [4]; [18] 29% | [4]; at 50.0 µM 67.1% | [4]; at 100.0 µM -3% | [5]; at 1.2 µM 1% | [5]; at 3.7 µM 2% | [5]; [17] 5% | [5]; at 11.0 µM 1% | [5]; at 33.0 µM 2% | [5]; [18] 6% | [5]; at 50.0 µM 50.6%
